According to PubChem BioAssay AID2549 (National Center for Advancing Translational Sciences (NCATS), 2010):
Values joined by “and” are separate entries in the source; they are usually repeats but may differ in a detail not shown here. Equal entries are not always repeated. Hit rate of the full screen: of about 240,000 compounds, about 1,300 (0.54%) were called active. A call without a number means that no potency is given here. Roughly 1% stayed inconclusive and do not appear here. Calls come from the whole dose curve; as a rule, active = well fitted inhibition curve with a large enough effect; inconclusive = small, poorly fitted or top-dose-only effect; inactive = flat fitted curve, though single readings scatter. For the sample, actives were picked, then their nearest neighbours and some compounds at random. The source holds several records for some structures; these can differ, active in one and inactive in another.

target: ATP-dependent DNA helicase Q1 (Homo sapiens) (UniProt P46063); experiment: qHTS Assay for Inhibitors of RecQ-Like Dna Helicase 1 (RECQ1); conditions: RECQ1 DNA unwinding, red fluorescence kinetic read; series mostly up to 57.3 µM; note: nearly all actives have a fitted effect of over 30% in size
Description: Survival of cells and the faithful propagation of the genome depend on elaborate mechanisms of detecting and repairing DNA damage. Treatment of advanced cancer relies on radiation therapy or chemotherapy, which kill cancer cells by causing extensive DNA damage. It is often found, that cancer cells develop resistance to therapy through enhanced activity of DNA repair functions; this has led to an increased interest in developing drugs that interfere with DNA repair, which could sensitize cancer cells to conventional therapy.
This validation qHTS assay pertains to human RECQ1, which is important in resolving abnormal DNA structures formed during replication or homologous recombination. Shutting down the expression of RECQ1 leads to chromosomal instability and higher radiation sensitivity in cultured cells.
The validation assay was a fluorescence quenching based kinetic qHTS for RECQ1 Helicase DNA unwinding. The activity was measured as ATP-dependent separation of a 20-bp DNA duplex extended by 30-nt single-stranded tails (forked duplex). The forked DNA substrate was tagged with rhodamine fluorophore (carboxytetramethyl rhodamine, TAMRA) and BHQ-2 (Black Hole Quencher 2) dark quencher. Strand separation results in an increase in the fluorescence of TAMRA (excitation 525 nm, emission 598 nm). This substrate construct operates in a red-shifted region where very few compound library members have been noted to fluoresce (PubChem AIDs 593 and 594). An additional feature of the assay is the inclusion of 2.5 ug/ml poly (dIdC), to reduce interference by compounds such as DNA intercalators, a major source of false inhibitors.
Opher Gileadi, Structural Genomics Consortium, University of Oxford
Screening Center PI: Austin, C.P.
Screening Center: NIH Chemical Genomics Center [NCGC]
Three uL of reaction buffer (25 mM Tris-HCl (pH 8.0), 5 mM NaCl, 2 mM MgCl2, 1mM DTT, 0.01% Tween- 20, and 2.5 ug/ml poly(dI-dC), including enzyme (50 nM RECQ1T1), were dispensed into a 1536-well Greiner black assay plate via solenoid-valve based nanoliter dispensers. Compounds (23 nl each in columns 5-48) and control (23 nl each in column 2 as dose-response) were transferred via a Kalypsys pintool equipped with a 1536-pin array. The plates were incubated for 15 min at room temperature, and then 1 ul of substrates (200 nM DNA and 2 mM ATP, final concentrations) was added to start the reaction. The plate was transferred into a ViewLux high-throughput CCD imager where the reaction progress was measured in a discontinuous kinetic mode (two reads spaced 2 hours apart, with intermediate room temperature incubation of the covered assay plate) by using standard red-fluorescence optics (excitation filter 525 nm, emission filter 598 nm). Enzyme-free and vehicle (DMSO) controls were included for signal normalization.
Potency is the fitted concentration of half-maximal effect.

Sequence of ATP-dependent DNA helicase Q1 (Homo sapiens) (P46063 whole entry, looked up): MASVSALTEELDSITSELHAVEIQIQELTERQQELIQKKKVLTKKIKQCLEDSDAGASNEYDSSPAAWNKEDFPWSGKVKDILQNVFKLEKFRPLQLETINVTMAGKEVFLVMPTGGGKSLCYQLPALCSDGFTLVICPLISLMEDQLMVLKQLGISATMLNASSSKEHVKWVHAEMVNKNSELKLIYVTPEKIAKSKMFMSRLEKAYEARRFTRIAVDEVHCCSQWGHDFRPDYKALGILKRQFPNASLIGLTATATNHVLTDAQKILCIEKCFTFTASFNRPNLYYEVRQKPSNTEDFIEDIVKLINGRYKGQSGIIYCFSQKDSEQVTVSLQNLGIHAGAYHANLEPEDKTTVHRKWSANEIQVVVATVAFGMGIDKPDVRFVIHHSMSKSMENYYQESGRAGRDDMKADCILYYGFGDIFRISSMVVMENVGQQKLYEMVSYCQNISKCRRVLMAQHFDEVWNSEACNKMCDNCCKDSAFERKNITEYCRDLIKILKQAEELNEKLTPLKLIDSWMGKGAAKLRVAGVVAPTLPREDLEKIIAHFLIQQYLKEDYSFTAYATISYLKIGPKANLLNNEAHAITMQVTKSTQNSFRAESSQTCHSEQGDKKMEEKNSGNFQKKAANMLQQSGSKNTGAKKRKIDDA

Compound	Potency	outcome
O=C1NC(=O)N(Cc2ccco2)C(=O)/C1=C\c1ccc(-c2ccc(F)cc2)o1	25.1 µM (active)	–
O=C1NC(=O)N(CCc2ccc(F)cc2)C(=O)/C1=C/C=C/c1ccccc1	inactive	–
CC(C)CC(C)Nc1ccc(Nc2ccccc2)cc1 (stereo unspecified)	inactive	–
N#CC(C#N)=Cc1cc(O)c(O)c([N+](=O)[O-])c1	31.6 µM (active)	–
CCN(CC)c1nc(C)cc(OP(=S)(OC)OC)n1	inactive	–
O=C1CC(=O)N(Cc2ccccc2)C(=O)N1CCCCCCN1C(=O)CC(=O)N(Cc2ccccc2)C1=O	7.94 µM (active)	–
O=C(CN1CCCC1=O)NCCc1ccccc1	inactive	–
CC(C)(C)c1ccc(CN2C(=O)CN=C(c3ccccc3)c3ccccc32)cc1	inactive	–
CO[C@H]1[C@@H](O)[C@@H](C)O[C@H](O[C@H]2[C@H](Oc3cccc4c(O)c5c(=O)oc6ccc(C)c7c(=O)oc(c34)c5c67)O[C@H](C)[C@H](O)[C@@H]2O)[C@@H]1O	inactive	–
COc1cccc(N2C(=O)NC(=O)/C(=C\c3ccc([N+](=O)[O-])s3)C2=O)c1	22.4 µM (active)	–
Cc1c(C(=O)O)cccc1-n1c(C)cc(/C=C2\C(=O)NC(=O)N(c3ccc4c(c3)OCO4)C2=O)c1C	inactive	–
CCCCCCCCCCCCN=C(N)N	inactive	–
CCCN(C/C=C/I)C1CCc2ccc(O)cc2C1 (stereo unspecified)	inactive	–
ClCCBr	inactive	–
CC(C)(Cc1c[nH]c2ccc(Cl)cc12)NCCOc1ccccc1OCC1CC1	inactive	–
CC(=O)[O][Sn]([c]1ccccc1)([c]1ccccc1)[c]1ccccc1	inactive	–
CN(C)C[C@H]1CCCC[C@]1(O)c1cccc(O)c1	inactive	–
O=C(OCC1O[C@@H](OC(=O)c2cc(O)c(O)c(O)c2)[C@@H](OC(=O)c2cc(O)c(O)c(O)c2)[C@@H](OC(=O)c2cc(O)c(O)c(O)c2)[C@@H]1OC(=O)c1cc(O)c(O)c(O)c1)c1cc(O)c(O)c(O)c1 (stereo partly specified)	0.112 µM (active)	–

Compound	Potency	outcome
C=CCN1CCC2(C)c3cc(O)ccc3CC1[C@@H]2C (stereo partly specified)	inactive	–
CC(C)(C)C(O)(CCc1ccc(Cl)cc1)Cn1cncn1 (stereo unspecified)	inactive	–
O=C1CCc2cccc3c2N1CC3	inactive	–
C[C@@H]1C[C@H]2CC[C@H](O2)[C@H](C)C(=O)O[C@@H](C)C[C@@H]2CC[C@@H](O2)[C@@H](C)C(=O)O[C@H](C)C[C@H]2CC[C@H](O2)[C@H](C)C(=O)O[C@@H](C)C[C@@H]2CC[C@@H](O2)[C@@H](C)C(=O)O1	inactive	–
Nc1ccc(-c2ccc(N)c(N)c2)cc1N	inactive	–
CC[C@]1(O)C(=O)OCc2c1cc1n(c2=O)Cc2cc3ccccc3nc2-1	inactive	–
CC[N+](C)(CC)CCC[n+]1c(-c2ccccc2)c2cc(N)ccc2c2ccc(N)cc21	11.2 µM (active) and 35.5 µM (active)	–
C[C@H]1C/C=C/[C@@H]2[C@@H]3O[C@]3(C)[C@@H](C)[C@H]3[C@H](Cc4ccccc4)NC(=O)[C@]32OC(=O)O/C=C/[C@](C)(O)C1=O	inactive	–
CN(C)[C@@H]1C(=O)C(C(N)=O)=C(O)[C@@]2(O)C(=O)C3=C(O)c4c(O)cccc4[C@@](C)(O)C3CC12 (stereo partly specified)	inactive	–
N#CCCCl	inactive	–
N#Cc1cc(Br)c(O)c(Br)c1	inactive	–
CCCCC#N	inactive	–
CC(C)(c1ccc(OC[C@@H]2CO2)cc1)c1ccc(OC[C@H]2CO2)cc1	inactive	–
CO[C@@H]1C[C@@H](C[C@H]2CC[C@H](C)[C@@H]([C@@H](C)C(=O)O)O2)O[C@]2(O[C@](C)([C@H]3CC[C@@](C)(C4OC([C@H]5O[C@@](O)(CO)[C@H](C)C[C@@H]5C)C[C@@H]4C)O3)C[C@H]2C)[C@@H]1C (stereo partly specified)	inactive	–
C[C@]12O[C@H](C[C@@]1(O)C(=O)O)n1c3ccccc3c3c4c(c5c6ccccc6n2c5c31)CNC4=O	inactive	–
CN[C@@H]1C[C@H]2O[C@@](C)([C@@H]1OC)n1c3ccccc3c3c4c(c5c6ccccc6n2c5c31)C(=O)NC4	35.5 µM (active)	inactive [at 11.5 µM]
COc1ccc2[nH]cc(CCNCc3ccc(Br)cc3)c2c1	inactive	–
